Assay results: PubChem BioAssay AID624377 (The Scripps Research Institute Molecular Screening Center, 2012)
The campaign covered roughly 360,000 compounds. About 680 (0.19%) were called active. Shown is part of a subset that was picked to be rich in actives. Unmarked numbers belong to inactive results. Cut-off read from the data, not from the text of the source: active = inhibition above about 25%; inactive = the rest.

target: Arf-GAP with SH3 domain, ANK repeat and PH domain-containing protein 1 (Homo sapiens) (UniProt Q9ULH1); assay: blockers of ASAP1-stimulated ARF1 GTP hydrolysis – biochemical, fluorescence polarization, primary screen (AID 624377); conditions: GDP FP detection, at 16.5 µM, hits give high values;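 note: 0% = vehicle with enzyme and substrate and 100% = no enzyme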
Sequence (Q9ULH1 325-724 limits assumed): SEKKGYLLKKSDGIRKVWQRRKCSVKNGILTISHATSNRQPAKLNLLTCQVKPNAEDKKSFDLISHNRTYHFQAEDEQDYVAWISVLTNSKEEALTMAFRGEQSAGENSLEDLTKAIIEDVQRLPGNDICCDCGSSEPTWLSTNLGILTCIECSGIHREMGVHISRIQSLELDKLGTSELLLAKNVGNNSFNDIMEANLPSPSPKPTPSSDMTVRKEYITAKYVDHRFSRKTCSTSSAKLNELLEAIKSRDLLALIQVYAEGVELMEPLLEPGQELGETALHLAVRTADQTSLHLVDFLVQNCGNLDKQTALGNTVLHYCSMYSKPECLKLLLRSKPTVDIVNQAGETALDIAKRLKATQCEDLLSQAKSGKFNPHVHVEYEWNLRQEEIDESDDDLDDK

Row | SMILES | inhibition
1 | CCC(=C/c1sc2ccc3ccccc3c2[n+]1C)/C=C1\Sc2ccc3ccccc3c2N1C | 41.1% (active)
2 | COc1ccc(CNS(=O)(=O)c2cc(Br)ccc2Br)cc1 | -8.38%
3 | O=S1(=O)c2c(cccc2N2CCCC2)O[C@H](COCc2ccccc2)CN1C1CC1 | -12.9%
4 | CCCCCCCCN1C(=O)[C@@H](CC(=O)NCCCC)C[C@@]2(C(=O)OC)C1=C[C@H](C(C)(C)C)O[C@@H]2C | -1.77%
5 | O=C(NCc1ccccc1)[C@@H]1CCCN1C(=O)[C@H]1CCCN1C(=O)c1cccc(Cl)c1 | 5.06%
6 | COc1ccc(CCNC(=O)c2ccc3c(c2)NC(=O)C(N2CCOCC2)S3)cc1OC (stereo not given) | -5.91%
7 | CCN(CC)c1ccc2cc(C(N)=O)/c(=N\NC(=O)c3ccncc3)oc2c1 | 26.4% (active)
8 | O=C(N[C@H](C(=O)N1CCC[C@H]1C(=O)NCCc1ccccc1Cl)c1ccccc1)c1ccccc1 | 8.89%
9 | CC(C)(C)n1nc(C2CC2)c(Br)c1NC(=O)c1ccccc1F | -0.45%
10 | CC(C)[C@@H](C)/C=C/[C@@H](C)[C@H]1CC[C@@H]2[C@]1(C)CCC1[C@]23C=C[C@]2(C[C@@H](O)CC[C@]12C)N(c1ccc([N+](=O)[O-])cn1)O3 (stereo not given in full) | 7.77%
11 | COC(=O)C1=C(C)N(Cc2ccccc2C(F)(F)F)C(=NCc2ccc(OC)cc2)NC1c1cccc(C(F)(F)F)c1 (stereo not given) | -0.5%
12 | CCCCCCCCN1C(=O)[C@@H](CC(=O)N2CCN(C(=O)OCC)CC2)C[C@@]2(C(=O)OC)C1=C[C@H](C1CCCC1)O[C@@H]2C | -6.71%
13 | CCOC(=O)c1ccc(NC(=O)c2c(NCc3ccccc3)[nH]c(=O)[nH]c2=O)cc1 | -2.85%
14 | COc1ccccc1-c1ccc([C@@H]2C[C@H]3[C@H](CON3C)CN2S(=O)(=O)c2cc(Cl)cc(Cl)c2)cc1 | -15.3%
15 | COC(=O)c1ccc(CN2C(=O)[C@]3(OCCC=C[C@H]3C)c3c(Br)cccc32)cc1 | 8.64%
16 | CC(=O)C1=C(C)N(Cc2ccc(Cl)cc2)C(=S)NC1c1ccc(F)cc1 (stereo not given) | -0.95%
17 | Cc1ccc(N)cc1CN1CCN(c2ncc(Cc3ccccc3)cn2)CC1 | 12%
18 | CN1CCCc2nc(-c3ccccc3)ccc21 | 1.42%
19 | O=C(NCc1ccccc1)[C@H]1CCCN1C(=O)[C@@H]1CCCN1C(=O)c1ccc(Cl)cc1Cl | -1.03%
20 | CCn1c2ccccc2c2cc(NC(=O)COC(=O)c3cc(S(=O)(=O)N4CCCCC4)ccc3Cl)ccc21 | 0.3%
21 | Cc1cccc(N2Cc3ccccc3C2=NC(=O)c2ccc(Cl)nc2)c1 | -4.91%
22 | COc1cccc(CNC(=O)[C@H]2CCCN2C(=O)[C@H]2CCCN2C(=O)c2ccc(F)cc2)c1 | -1.31%
23 | CCn1c2ccccc2c2cc(NC(=S)N3CCOCC3)ccc21 | -2.05%
24 | Cc1nc(NC(=O)C(C)(C)C)sc1[N+](=O)[O-] | -0.12%
25 | COc1cccc(CC(=O)N2CCN(C(=O)C(=O)c3cccc(C(F)(F)F)c3)CC2)c1 | 3.01%

Row | SMILES | inhibition
26 | O=C(CSc1nnnn1-c1ccc(O)cc1)c1ccc(F)cc1 | 1.74%
27 | O=S1(=O)c2c(cccc2N2CCCCC2)O[C@H](COCc2ccccc2)CN1C1CC1 | -0.37%
28 | CCc1ccc(C2=CC(=O)CC(C)(C)C2=O)cc1 | -7.16%
29 | Cc1ccc(C)c(CN2CCC(CNC(=O)C3CCCN(c4ncnc5c4nc4n5CCCCC4)C3)CC2)c1 (stereo not given) | -4.48%
30 | CC(=O)c1cccc(-c2cnc3c(NC=O)cc(-c4ccccc4Oc4ccccc4)cn23)c1 | -4.36%
31 | COc1cccc(CNC(=O)[C@H]2CCCN2C(=O)[C@H]2CCCN2C(=O)C2CCCCC2)c1 | -4.66%
32 | NC(=O)c1ncn([C@@H]2O[C@H](C(=O)O)[C@@H](O)[C@H]2O)n1 | -8.9%
33 | Cc1cc2c(nc1C)CCCN2C | -12%
34 | Nc1ccn([C@@H]2O[C@H](C(=O)N[C@H]3CCCCNC3=O)[C@@H](O)[C@H]2O)c(=O)n1 | -4.12%
35 | O=C(Nc1c(Cl)c(C2CC2)nn1-c1ccccc1)C(Cl)(Cl)Cl | 6.91%
36 | C=CCC[C@@H](CCCCC)OC(=O)/C=C/[C@@H](O)[C@H](O)C[C@H](O)CC=C | 26.7% (active)
37 | CN(C)C(=O)c1ccc(NC(=O)c2ccccc2-c2ccccc2)cc1 | 6.53%
38 | CC[C@H](NC(=O)[C@H](Cc1ccccc1)NC(=O)[C@H]1O[C@@H](n2cnc3c(=O)[nH]c(N)nc32)[C@H](O)[C@@H]1O)c1ccccc1 | 3.49%
39 | O=c1/c(=C/c2ccc(CNS(=O)(=O)c3ccccc3)o2)sc2n1CCN=2 | 26% (active)
40 | C=CCC[C@H](CCCCC)OC(=O)/C=C/[C@H](O)[C@@H](O)C[C@@H](O)CC=C | 5.11%
41 | N#Cc1cccc(C(=O)NCC2CCN(C(=O)C(=O)c3cc4ccccc4o3)CC2)c1 | -11.4%
42 | COC(=O)[C@]12C[C@H](CC(=O)NCc3ccc(OC)c(OC)c3)C(=O)N(Cc3ccccc3)C1=C[C@H](C(C)C)O[C@@H]2C1CC1 | -17.1%
43 | CC(=O)C1=C(C)N(Cc2ccccc2)C(=S)NC1c1cccc(Br)c1 (stereo not given) | -2.66%
44 | COC(=O)c1ccc(NC(=O)C(C)N2C(=O)c3ccccc3C2=O)cc1 (stereo not given) | 2.27%
45 | CC(C)CNc1cccc2c1S(=O)(=O)N[C@H](CC(C)C)CO2 | 14.4%
46 | COc1ccc(SSc2ccc(OC)cc2C(=O)O)c(C(=O)O)c1 | -8.33%
47 | COCCNc1nc(Nc2ccccc2Cl)c2sc(-c3ccccc3)cc2n1 | 13.4%
48 | COC(=O)C1=C(C)N(Cc2cccc(C(F)(F)F)c2)C(=NCc2ccccc2)NC1c1ccc(Cl)cc1 (stereo not given) | 8.8%
49 | COc1cccc(CNC(=O)[C@H]2CCCN2C(=O)[C@H]2CCCN2C(=O)c2cc(F)cc(F)c2)c1 | 6.55%
50 | C[C@H](CO)N1C[C@H](C)[C@@H](CN(C)C(=O)Nc2ccccc2F)OCc2cn(nn2)CCCC1=O | -10.4%
